Among all 5,500 compounds or so, about 2,000 (36%) were called active. Another 18% or so got no clear call; they are omitted. Rule as the data show it: active = normalized growth mostly below about 0.91 (no sharp cut-off); inconclusive = no clear call, values can overlap the other calls; inactive = mostly above about 0.92. Some of the results follow.
Assay: chemical genetic growth profiling, strain panel (AID 1159580);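 also: tested at 20 µM; growth read once vehicle control cultures reached saturation at 30 °C; 1 = growth at the plate median or of vehicle wells; lower values mean less growth of the strain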
Details: growth OD
[1] = S. cerevisiae deletion strains, locus YDL101C, strain DUN1, active compounds read low
[2] = S. cerevisiae deletion strains, locus YHR030C, strain SLT2, active compounds read low
[3] = S. cerevisiae deletion strains, locus YAL013W, strain DEP1, active compounds read low
[4] = S. cerevisiae deletion strains, locus YBR229C, strain ROT2, active compounds read low
[5] = S. cerevisiae deletion strains, locus YDR150W, strain NUM1, active compounds read low
[6] = S. cerevisiae deletion strains, locus YEL061C, strain CIN8, active compounds read low
[7] = S. cerevisiae deletion strains, locus YGR078C, strain PAC10, active compounds read low
[8] = S. cerevisiae deletion strains, locus YGR229C, strain SMI1, active compounds read low
[9] = S. cerevisiae deletion strains, locus YHR087W, strain rtc3, active compounds read low
[10] = S. cerevisiae deletion strains, locus YJR043C, strain POL32, active compounds read low
[11] = S. cerevisiae deletion strains, locus YJR075W, strain HOC1, active compounds read low
[12] = S. cerevisiae deletion strains, locus YKL190W, strain CNB1, active compounds read low
[13] = S. cerevisiae deletion strains, locus YLR039C, strain RIC1, active compounds read low
[14] = S. cerevisiae deletion strains, locus YLR058C, strain SHM2 (second series), active compounds read low
[15] = S. cerevisiae deletion strains, locus YLR085C, strain ARP6, active compounds read low
[16] = S. cerevisiae deletion strains, locus YLR262C, strain YPT6, active compounds read low
[17] = S. cerevisiae deletion strains, locus YML094W, strain GIM5, active compounds read low
[18] = S. cerevisiae deletion strains, locus YMR219W, strain ESC1, active compounds read low
[19] = S. cerevisiae deletion strains, locus YMR263W, strain SAP30, active compounds read low
[20] = S. cerevisiae deletion strains, locus YNL128W, strain TEP1, active compounds read low
[21] = S. cerevisiae deletion strains, locus YNL153C, strain GIM3, active compounds read low
[22] = S. cerevisiae deletion strains, locus YNL298W, strain CLA4 (second series), active compounds read low
[23] = S. cerevisiae deletion strains, locus YNL322C, strain KRE1, active compounds read low
[24] = S. cerevisiae deletion strains, locus YNR030W, strain Alg12, active compounds read low
[25] = S. cerevisiae deletion strains, locus YPL055C, strain LGE1, active compounds read low
[26] = S. cerevisiae deletion strains, locus YPL241C, strain CIN2, active compounds read low
[27] = S. cerevisiae deletion strains, locus YPR135W, strain CTF4, active compounds read low

Measured: normalized growth

CN(NC(=S)Nc1cc(Cl)ccc1Cl)c1ccc(C(F)(F)F)cc1[N+](=O)[O-]
inactive: S. cerevisiae deletion strains, locus YAR019C, strain CDC15, active compounds read low 0.972 | S. cerevisiae deletion strains, locus YBL105C, strain PKC1, active compounds read low 0.972 | S. cerevisiae deletion strains, locus YBR135W, strain CKS1, active compounds read low 0.982 | S. cerevisiae deletion strains, locus YBR136W, strain MEC1, active compounds read low 0.97 | S. cerevisiae deletion strains, locus YBR160W, strain CDC28, active compounds read low 0.979 | S. cerevisiae deletion strains, locus YDL017W, strain CDC7, active compounds read low 0.972 | S. cerevisiae deletion strains, locus YDL028C, strain MPS1, active compounds read low 0.985 | [1] 0.969 | S. cerevisiae deletion strains, locus YDL108W, strain KIN28, active compounds read low 0.969 | S. cerevisiae deletion strains, locus YDL132W, strain cdc53, active compounds read low 0.97 | S. cerevisiae deletion strains, locus YDL214C, strain PRR2, active compounds read low 0.946 | S. cerevisiae deletion strains, locus YDR052C, strain DBF4, active compounds read low 0.965 | S. cerevisiae deletion strains, locus YDR054C, strain cdc34, active compounds read low 0.97 | S. cerevisiae deletion strains, locus YDR226W, strain ADK1, active compounds read low 0.984 | S. cerevisiae deletion strains, locus YDR477W, strain SNF1, active compounds read low 0.964 | S. cerevisiae deletion strains, locus YER123W, strain YCK3, active compounds read low 0.893 | S. cerevisiae deletion strains, locus YER133W, strain GLC7, active compounds read low 0.949 | S. cerevisiae deletion strains, locus YFL009W, strain cdc4, active compounds read low 0.977 | S. cerevisiae deletion strains, locus YFL029C, strain CAK1, active compounds read low 0.979 | S. cerevisiae deletion strains, locus YFR003C, strain YPI1, active compounds read low 0.973 | S. cerevisiae deletion strains, locus YFR019W, strain FAB1, active compounds read low 0.977 | S. cerevisiae deletion strains, locus YFR028C, strain CDC14, active compounds read low 0.978 | S. cerevisiae deletion strains, locus YGR040W, strain KSS1, active compounds read low 0.96 | S. cerevisiae deletion strains, locus YGR052W, strain FMP48, active compounds read low 0.96 | S. cerevisiae deletion strains, locus YGR092W, strain DBF2, active compounds read low 0.825 | S. cerevisiae deletion strains, locus YHR079C, strain IRE1, active compounds read low 0.785 | S. cerevisiae deletion strains, locus YHR082C, strain KSP1, active compounds read low 1.03 | S. cerevisiae deletion strains, locus YHR205W, strain SCH9, active compounds read low 0.886 | S. cerevisiae deletion strains, locus YIL147C, strain SLN1, active compounds read low 0.971 | S. cerevisiae deletion strains, locus YJL095W, strain BCK1, active compounds read low 0.885 | S. cerevisiae deletion strains, locus YJL128C, strain PBS2, active compounds read low 0.929 | S. cerevisiae deletion strains, locus YJL157C, strain FAR1, active compounds read low 0.915 | S. cerevisiae deletion strains, locus YJR016C, strain ILV3, active compounds read low 0.971 | S. cerevisiae deletion strains, locus YJR066W, strain TOR1 (second series), active compounds read low 0.915 | S. cerevisiae deletion strains, locus YJR066W, strain TOR1, active compounds read low 0.973 | S. cerevisiae deletion strains, locus YKL048C, strain ELM1, active compounds read low 0.938 | S. cerevisiae deletion strains, locus YKL067W, strain YNK1, active compounds read low 0.953 | S. cerevisiae deletion strains, locus YKL101W, strain HSL1, active compounds read low 0.964 | S. cerevisiae deletion strains, locus YKL193C, strain SDS22, active compounds read low 0.952 | S. cerevisiae deletion strains, locus YKL203C, strain TOR2, active compounds read low 0.99 | S. cerevisiae deletion strains, locus YLR133W, strain CKI1, active compounds read low 0.929 | S. cerevisiae deletion strains, locus YLR403W, strain SFP1, active compounds read low 0.929 | S. cerevisiae deletion strains, locus YML070W, strain DAK1, active compounds read low 0.922 | S. cerevisiae deletion strains, locus YMR001C, strain CDC5, active compounds read low 0.971 | S. cerevisiae deletion strains, locus YMR205C, strain PFK2 (second series), active compounds read low 0.967 | S. cerevisiae deletion strains, locus YMR277W, strain FCP1, active compounds read low 0.972 | S. cerevisiae deletion strains, locus YNL006W, strain LST8, active compounds read low 0.974 | S. cerevisiae deletion strains, locus YNL020C, strain ARK1, active compounds read low 0.897 | S. cerevisiae deletion strains, locus YNL161W, strain CBK1, active compounds read low 0.977 | S. cerevisiae deletion strains, locus YNL183C, strain NPR1, active compounds read low 0.972 | S. cerevisiae deletion strains, locus YNL207W, strain RIO2, active compounds read low 0.976 | S. cerevisiae deletion strains, locus YNL222W, strain SSU72, active compounds read low 0.982 | S. cerevisiae deletion strains, locus YNL307C, strain MCK1 (second series), active compounds read low 0.932 | S. cerevisiae deletion strains, locus YOL078W, strain AVO1, active compounds read low 0.974 | S. cerevisiae deletion strains, locus YOL136C, strain PFK27, active compounds read low 0.903 | S. cerevisiae deletion strains, locus YOR061W, strain CKA2, active compounds read low 0.907 | S. cerevisiae deletion strains, locus YOR119C, strain RIO1, active compounds read low 1.04 | S. cerevisiae deletion strains, locus YOR231W, strain MKK1, active compounds read low 0.847 | S. cerevisiae deletion strains, locus YOR329C, strain SCD5, active compounds read low 0.97 | S. cerevisiae deletion strains, locus YPL031C, strain PHO85, active compounds read low 0.937 | S. cerevisiae deletion strains, locus YPL153C, strain RAD53, active compounds read low 0.942 | S. cerevisiae deletion strains, locus YPL204W, strain HRR25, active compounds read low 0.911 | S. cerevisiae deletion strains, locus YPL209C, strain IPL1, active compounds read low 0.977 | S. cerevisiae deletion strains, locus YPR025C, strain CCL1, active compounds read low 0.981 | S. cerevisiae deletion strains, locus YPR106W, strain ISR1, active compounds read low 0.981 | S. cerevisiae deletion strains, locus YPR111W, strain DBF20, active compounds read low 0.959 | S. cerevisiae deletion strains, strain NNK1, active compounds read low 0.951 | S. cerevisiae deletion strains, strain TSCII, active compounds read low 0.968
active: [2] 0.711 | S. cerevisiae deletion strains, locus YLR113W, strain HOG1, active compounds read low 0.74 | S. cerevisiae deletion strains, locus YPL256C, strain CLN2, active compounds read low 0.762

NNC(=S)Nc1cc(C(F)(F)F)ccc1Cl
inactive: [5] 0.872 | [8] 0.997 | [9] 0.938 | [11] 0.92 | [14] 0.977 | [18] 0.978 | [19] 0.914 | [23] 0.993
active: [3] 0.926 | [4] 0.87 | S. cerevisiae deletion strains, locus YCL061C, strain MRC1, active compounds read low 0.828 | [1] 0.875 | S. cerevisiae deletion strains, locus YDL134C, strain PPH21, active compounds read low 0.86 | [6] 0.807 | [7] 0.848 | [2] 0.324 | [10] 0.88 | [12] 0.64 | [13] 0.711 | [15] 0.298 | [16] 0.804 | [17] 0.81 | [20] 0.858 | [21] 0.899 | [22] 0.408 | [24] 0.525 | [25] 0.786 | [26] 0.664 | [27] 0.373

NC(=S)Nc1cc(Cl)ccc1Cl
inactive: [3] 0.99 | [4] 0.976 | [1] 0.975 | [5] 0.906 | [6] 0.961 | [7] 0.975 | [8] 1 | [2] 0.888 | [9] 0.953 | [10] 0.997 | [11] 0.997 | [12] 0.999 | [13] 0.947 | [14] 0.981 | [15] 0.919 | [16] 0.979 | [17] 0.915 | [18] 1 | [19] 0.969 | [20] 0.993 | [21] 1 | [22] 0.944 | [23] 0.987 | [24] 0.988 | [25] 0.835 | [26] 0.988 | [27] 0.84 | S. cerevisiae strains, strain wild type, active compounds read low 0.99

Reference: PubChem BioAssay AID1159580 (chemical genetic matrix, 2015)
